For some assays here: Potency and affinity values are given separately.
How the values were obtained:
Parameters in all cases: scale not given: direction of the effect not stated beside the values
[1] = molecular target: Protein translocase subunit SecA (Escherichia coli (strain K12)) (UniProt P10408); assay: Assay to Identify E. coli SecA ATPase Inhibitors; type: functional; settings: 30 µM
[2] = molecular target: T1, Ubiquitin-activating enzyme e1, putative (Leishmania donovani (strain BPK282A1)) (UniProt E9BSI1); assay: Leishmania donovani Ubiquitin Activating Enzyme (LdE1); type: functional; settings: 30 µM
T1 sequence (whole entry): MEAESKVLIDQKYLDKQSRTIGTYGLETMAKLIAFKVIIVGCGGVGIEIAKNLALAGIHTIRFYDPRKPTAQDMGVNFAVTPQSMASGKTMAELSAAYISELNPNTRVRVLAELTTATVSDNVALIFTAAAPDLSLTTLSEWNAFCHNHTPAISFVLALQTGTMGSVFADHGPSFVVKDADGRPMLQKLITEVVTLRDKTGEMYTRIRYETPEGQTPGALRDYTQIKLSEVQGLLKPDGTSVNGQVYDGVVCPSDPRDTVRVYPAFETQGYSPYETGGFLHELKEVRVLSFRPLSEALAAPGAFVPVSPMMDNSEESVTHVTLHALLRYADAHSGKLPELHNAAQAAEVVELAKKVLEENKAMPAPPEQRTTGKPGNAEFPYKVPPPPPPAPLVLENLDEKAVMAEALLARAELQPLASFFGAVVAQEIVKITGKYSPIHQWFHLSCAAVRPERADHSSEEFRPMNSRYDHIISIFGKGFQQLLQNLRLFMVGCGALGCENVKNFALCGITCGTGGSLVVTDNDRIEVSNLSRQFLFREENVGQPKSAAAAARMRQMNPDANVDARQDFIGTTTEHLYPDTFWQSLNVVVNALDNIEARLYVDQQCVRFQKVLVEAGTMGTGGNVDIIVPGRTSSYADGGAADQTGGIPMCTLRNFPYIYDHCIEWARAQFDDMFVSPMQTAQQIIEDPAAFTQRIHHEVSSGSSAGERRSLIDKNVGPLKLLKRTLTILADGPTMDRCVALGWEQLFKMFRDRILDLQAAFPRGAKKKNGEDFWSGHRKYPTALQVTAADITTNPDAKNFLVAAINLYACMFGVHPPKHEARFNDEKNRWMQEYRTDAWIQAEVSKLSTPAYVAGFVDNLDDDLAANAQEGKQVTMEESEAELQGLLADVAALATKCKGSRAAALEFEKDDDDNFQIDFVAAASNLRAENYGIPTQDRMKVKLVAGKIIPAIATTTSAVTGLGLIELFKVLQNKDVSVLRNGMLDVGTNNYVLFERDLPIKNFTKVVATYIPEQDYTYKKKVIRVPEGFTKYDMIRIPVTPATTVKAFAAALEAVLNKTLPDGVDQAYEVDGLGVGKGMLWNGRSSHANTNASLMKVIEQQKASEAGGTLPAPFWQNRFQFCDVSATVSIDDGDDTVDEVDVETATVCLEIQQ

[3] = molecular target: AMP-activated protein kinase, AMPK (Homo sapiens) (UniProt P54646+O43741+P54619+Q9UGJ0+Q9Y478+Q13131+Q9UGI9); assay: AMP-dependent Kinase enzyme assay. An in vitro enzyme assay that detects ADP turnover that is directly proportional to AMPK activity. This uses naive AMPK that is activated during the assay with MK-8722; type: functional; settings: 30 µM
[4] = molecular target: Sialic acid-binding Ig-like lectin 9 (Homo sapiens) (UniProt Q9Y336); assay: Hs-Siglec9 ALPHAscreen SOP 20170721; settings: 10 µM
Chain of Sialic acid-binding Ig-like lectin 9 (Homo sapiens) (Q9Y336 whole entry): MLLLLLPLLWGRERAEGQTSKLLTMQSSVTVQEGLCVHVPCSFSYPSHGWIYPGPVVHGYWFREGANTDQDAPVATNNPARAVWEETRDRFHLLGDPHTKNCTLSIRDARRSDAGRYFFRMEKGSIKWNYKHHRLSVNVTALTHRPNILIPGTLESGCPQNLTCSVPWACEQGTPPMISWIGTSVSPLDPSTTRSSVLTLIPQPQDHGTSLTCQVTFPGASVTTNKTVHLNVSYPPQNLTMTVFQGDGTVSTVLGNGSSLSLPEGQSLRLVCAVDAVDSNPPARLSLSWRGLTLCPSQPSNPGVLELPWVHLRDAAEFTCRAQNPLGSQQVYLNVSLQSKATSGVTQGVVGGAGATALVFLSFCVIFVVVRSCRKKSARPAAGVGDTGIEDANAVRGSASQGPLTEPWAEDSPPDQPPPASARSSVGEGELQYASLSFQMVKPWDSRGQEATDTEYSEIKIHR

Trypanosoma cruzi = assay: Trypanosoma cruzi phosphomannomutase and mannose-1-phosphate guanylyltransferase assay; type: functional; settings: 10 µM
[5] = molecular target: T2, Arginase-2, mitochondrial (Homo sapiens) (UniProt P78540); assay: in vitro enzyme assay to detect the production of urea directly proportional to the activity of Arginase II; type: functional; settings: 33.3 µM; further: in the data most compounds retested in dose-response had high values
T2 sequence (whole entry): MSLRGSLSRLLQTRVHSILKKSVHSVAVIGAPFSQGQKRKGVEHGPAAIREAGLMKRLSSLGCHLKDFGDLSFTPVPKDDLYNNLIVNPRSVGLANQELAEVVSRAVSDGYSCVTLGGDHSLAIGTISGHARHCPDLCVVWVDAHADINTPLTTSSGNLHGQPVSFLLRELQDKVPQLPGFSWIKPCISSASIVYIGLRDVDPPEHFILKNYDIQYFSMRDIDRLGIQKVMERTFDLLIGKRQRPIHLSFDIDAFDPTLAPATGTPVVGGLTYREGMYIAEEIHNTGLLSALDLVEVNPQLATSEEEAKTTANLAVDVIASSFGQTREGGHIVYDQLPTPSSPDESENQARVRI

[6] = molecular target: T3, Proteasome subunit beta (Trypanosoma cruzi) (UniProt O96673); assay: Trypanosoma cruzi proteasome chymotrypsin-like activity (TcProtChymo) assay.; further: in the data most compounds retested in dose-response had high values; type: functional; settings: 9.37 µM
T3 sequence (whole entry): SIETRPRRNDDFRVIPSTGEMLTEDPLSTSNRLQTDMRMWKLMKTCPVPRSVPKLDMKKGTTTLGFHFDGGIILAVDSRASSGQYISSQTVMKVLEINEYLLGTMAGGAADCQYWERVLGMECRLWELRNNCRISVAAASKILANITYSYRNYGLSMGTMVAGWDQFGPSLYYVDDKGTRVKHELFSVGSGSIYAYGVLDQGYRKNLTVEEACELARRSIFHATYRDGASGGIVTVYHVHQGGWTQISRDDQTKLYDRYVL

Homo sapiens = organism: Homo sapiens; assay: To identify inhibition of the IFN signalling (Jak-Stat) pathway via expression of an eGFP reporter gene under the control of an IFN-stimulated response element (ISRE) containing MxA promoter.; type: functional; settings: 30 µM
[7] = molecular target: T4, Tyrosyl-tRNA synthetase, putative (Trypanosoma cruzi (strain CL Brener)) (UniProt Q4DSP6); assay: Trypanosoma cruzi tyrosyl tRNA synthetase (TcYRS) _High Tyrosine SOP; type: functional; settings: 30 µM; further: in the data most compounds retested in dose-response had high values
T4 sequence (whole entry): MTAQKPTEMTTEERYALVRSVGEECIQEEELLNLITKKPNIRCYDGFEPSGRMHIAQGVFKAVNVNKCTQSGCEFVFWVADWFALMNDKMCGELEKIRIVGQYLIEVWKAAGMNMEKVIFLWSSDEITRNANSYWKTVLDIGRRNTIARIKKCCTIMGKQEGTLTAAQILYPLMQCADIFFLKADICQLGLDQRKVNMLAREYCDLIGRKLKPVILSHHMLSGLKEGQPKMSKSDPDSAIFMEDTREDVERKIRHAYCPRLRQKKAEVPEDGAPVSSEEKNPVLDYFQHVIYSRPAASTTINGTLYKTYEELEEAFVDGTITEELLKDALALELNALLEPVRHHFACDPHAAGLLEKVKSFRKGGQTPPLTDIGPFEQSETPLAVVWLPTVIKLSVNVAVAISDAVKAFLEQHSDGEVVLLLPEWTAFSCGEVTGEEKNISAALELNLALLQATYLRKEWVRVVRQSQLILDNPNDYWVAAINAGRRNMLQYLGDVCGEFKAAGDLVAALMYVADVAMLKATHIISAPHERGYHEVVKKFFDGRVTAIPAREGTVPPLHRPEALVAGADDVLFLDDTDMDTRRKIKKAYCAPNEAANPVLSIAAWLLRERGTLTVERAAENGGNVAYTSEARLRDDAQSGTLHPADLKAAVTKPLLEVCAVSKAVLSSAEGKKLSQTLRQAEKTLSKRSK

[8] = molecular target: T4, Tyrosyl-tRNA synthetase, putative (Trypanosoma cruzi (strain CL Brener)); assay: Trypanosoma cruzi tyrosyl tRNA synthetase (TcYRS) SOP; type: functional; settings: 30 µM
[9] = molecular target: Chromo domain-containing protein 1 (Saccharomyces cerevisiae (strain ATCC 204508 / S288c) (Baker's yeast)) (UniProt P32657); assay: ScCHD-1 Enzyme Inhibition Assay; type: functional; settings: 30 µM; further: in the data most compounds retested in dose-response had high values
Chain of Chromo domain-containing protein 1 (Saccharomyces cerevisiae (strain ATCC 204508 / S288c) (Baker's yeast)) (P32657 whole entry, the tested form may be a part): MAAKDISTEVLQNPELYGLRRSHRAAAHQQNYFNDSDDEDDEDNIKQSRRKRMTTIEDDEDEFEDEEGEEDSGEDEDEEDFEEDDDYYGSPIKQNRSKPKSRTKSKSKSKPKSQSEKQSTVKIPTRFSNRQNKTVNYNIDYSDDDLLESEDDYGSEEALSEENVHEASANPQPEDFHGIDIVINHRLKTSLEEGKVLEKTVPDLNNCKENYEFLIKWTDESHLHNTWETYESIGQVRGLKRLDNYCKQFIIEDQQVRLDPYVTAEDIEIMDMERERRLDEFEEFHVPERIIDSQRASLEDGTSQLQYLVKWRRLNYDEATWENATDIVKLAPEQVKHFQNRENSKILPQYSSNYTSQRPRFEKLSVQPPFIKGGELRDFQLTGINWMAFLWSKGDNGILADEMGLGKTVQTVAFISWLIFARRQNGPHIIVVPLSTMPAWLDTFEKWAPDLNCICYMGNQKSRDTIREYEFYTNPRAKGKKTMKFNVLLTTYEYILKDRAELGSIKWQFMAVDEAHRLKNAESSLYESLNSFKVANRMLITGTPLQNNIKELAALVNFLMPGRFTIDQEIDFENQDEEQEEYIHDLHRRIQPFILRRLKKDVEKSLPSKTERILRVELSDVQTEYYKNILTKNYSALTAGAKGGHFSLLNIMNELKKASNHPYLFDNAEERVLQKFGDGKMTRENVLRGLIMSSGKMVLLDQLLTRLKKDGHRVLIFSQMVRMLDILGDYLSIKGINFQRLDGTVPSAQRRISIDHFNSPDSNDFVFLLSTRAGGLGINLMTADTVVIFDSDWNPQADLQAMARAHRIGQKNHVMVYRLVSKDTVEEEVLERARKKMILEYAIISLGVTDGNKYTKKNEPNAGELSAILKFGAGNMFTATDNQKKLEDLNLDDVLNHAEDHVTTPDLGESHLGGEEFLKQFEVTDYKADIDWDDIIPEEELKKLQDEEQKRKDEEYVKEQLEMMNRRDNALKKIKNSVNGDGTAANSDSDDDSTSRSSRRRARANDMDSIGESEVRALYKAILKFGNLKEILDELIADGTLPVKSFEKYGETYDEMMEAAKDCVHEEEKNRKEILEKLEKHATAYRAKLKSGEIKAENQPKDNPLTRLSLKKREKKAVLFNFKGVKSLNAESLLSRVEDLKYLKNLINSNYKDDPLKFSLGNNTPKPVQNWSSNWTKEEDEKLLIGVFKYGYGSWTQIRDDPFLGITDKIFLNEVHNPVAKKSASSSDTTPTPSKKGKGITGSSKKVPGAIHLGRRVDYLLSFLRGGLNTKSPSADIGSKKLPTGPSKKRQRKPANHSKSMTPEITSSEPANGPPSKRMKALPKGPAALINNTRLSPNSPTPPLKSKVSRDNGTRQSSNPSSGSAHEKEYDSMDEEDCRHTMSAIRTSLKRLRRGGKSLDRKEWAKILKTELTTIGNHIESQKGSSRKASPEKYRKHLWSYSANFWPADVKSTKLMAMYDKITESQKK

Chain of Protein translocase subunit SecA (Escherichia coli (strain K12)) (P10408 whole entry): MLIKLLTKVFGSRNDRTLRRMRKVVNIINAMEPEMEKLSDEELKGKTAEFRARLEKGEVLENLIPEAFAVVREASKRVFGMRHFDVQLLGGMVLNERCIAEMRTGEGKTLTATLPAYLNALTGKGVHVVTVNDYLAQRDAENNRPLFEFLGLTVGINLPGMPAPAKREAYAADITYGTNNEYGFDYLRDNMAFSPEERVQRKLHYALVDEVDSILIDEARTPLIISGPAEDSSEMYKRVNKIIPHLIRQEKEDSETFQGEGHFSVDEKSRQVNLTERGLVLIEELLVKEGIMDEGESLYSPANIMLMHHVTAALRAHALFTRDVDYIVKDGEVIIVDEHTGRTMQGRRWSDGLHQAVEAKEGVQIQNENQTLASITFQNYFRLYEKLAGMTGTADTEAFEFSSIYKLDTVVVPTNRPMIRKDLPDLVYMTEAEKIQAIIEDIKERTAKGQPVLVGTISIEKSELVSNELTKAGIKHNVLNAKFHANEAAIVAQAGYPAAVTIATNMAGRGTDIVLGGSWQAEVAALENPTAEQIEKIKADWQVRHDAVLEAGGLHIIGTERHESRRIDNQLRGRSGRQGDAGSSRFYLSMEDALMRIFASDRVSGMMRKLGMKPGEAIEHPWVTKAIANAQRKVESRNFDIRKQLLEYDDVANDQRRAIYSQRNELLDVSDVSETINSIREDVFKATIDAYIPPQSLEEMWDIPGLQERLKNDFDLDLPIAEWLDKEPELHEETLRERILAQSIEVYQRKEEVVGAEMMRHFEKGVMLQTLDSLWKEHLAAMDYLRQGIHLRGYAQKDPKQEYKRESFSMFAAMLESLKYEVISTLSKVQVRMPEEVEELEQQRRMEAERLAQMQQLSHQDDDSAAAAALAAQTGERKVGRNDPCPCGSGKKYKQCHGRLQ

Structure (SMILES) | Percent Effect [1] | Percent Effect [2] | Percent Effect [3] | Percent Effect [4] | Percent Effect (Trypanosoma cruzi) | Percent Effect [5] | Percent Effect [6] | Percent Effect (Homo sapiens) | Percent Effect [7] | Percent Effect [8] | Percent Effect [9]
Cc1nc(C)n(CC2CCCN2Cc2nc(C3CC3)no2)n1 (configuration not stated) | -1.33% | 2.63% | -3.31% | -2.5% | 4.32% | -3.83% | 1.34% | -15.7% | 2.45% | 4.88% | -4.84%
COCCn1ccnc1C1CCCN(C(=O)CSCC2CC2)C1 (configuration not stated) | -1.08% | 6.94% | -7.23% | -0.00565% | 4.37% | 0% | 19.1% | 1.07% | 3.16% | 7.69% | -0.19%
CN(Cc1ccco1)Cc1cncc2c1CCN(c1ncccn1)C2 | -0.988% | 8% | -6.54% | -2.14% | 3.86% | -48.6% | 14.9% | -4.67% | -1.04% | 2.5% | -2.02%
O=C(CCCc1nnc(-c2ccccc2)o1)N1CCN(CCO)CC1 | 0.944% | 5.06% | -13.1% | 8.28% | -2.36% | 5.7% | 12.2% | 0.191% | 2.46% | 8.86% | -6.47%
Cn1ccc(C(=O)NC2CCC23CCN(Cc2cccnc2)CC3)c1 (configuration not stated) | -1.54% | 2.74% | 5.78% | 0.617% | 0% | 0.399% | 5.39% | 2.32% | -1.04% | -3.7% | 0.517%
CCc1nc(CN2CCN(C(=O)COCc3ccccc3)CC2)no1 | -6.48% | 8.11% | -6.87% | 35% | 4.4% | 25.1% | 10.7% | -6.99% | 2.15% | 8.64% | -11.6%
c1ccc(CN2CCc3ncnc(-c4ccsc4)c3CC2)nc1 | -4.91% | 0% | 2.79% | 8.34% | -2.83% | 5.41% | 22.7% | -21% | 2.16% | 7.69% | 3.65%
Cc1nnc(C(C)NCC2(c3c(F)cccc3F)CCCC2)o1 (configuration not stated) | -2.54% | -2.7% | -3.85% | 0.273% | -0.965% | 1.91% | 7.93% | 14.7% | 0.529% | 9.76% | -3.86%
c1ccc(-n2ccnc2)c(CNCC2CNc3ccnn3C2)c1 (configuration not stated) | -2.24% | 18.2% | -5.79% | 12.2% | 7.68% | 1.07% | 2.53% | 17.5% | 5.83% | 21.9% | -7.36%
Cc1ccc(-c2nc(CN3CCOC(Cn4cccn4)C3)cs2)o1 (configuration not stated) | 0.91% | 2.7% | -3.73% | 5.65% | 7.14% | 0.476% | 12.4% | 4.23% | 2.65% | 9.76% | 0.401%
CN(C)C(=O)Cc1nc(CN2CCCCC2Cn2cccn2)cs1 (configuration not stated) | -2.18% | -2.63% | 87.3% | -6.24% | 1.07% | -2.37% | 12.8% | 9.75% | 1.06% | -5.2% | -0.00308%
CN(C)CCN1CCC2(CC1)CN(c1cccnc1)C(=O)CO2 | -2.58% | 10.8% | 0.668% | -8.57% | -5.18% | 2.23% | 24.4% | 12.1% | 4.32% | 10.3% | -2.65%
CC(C)NC(=O)C1CN(C(N)=O)Cc2ccnn2C1 (configuration not stated) | -0.679% | 10.7% | 5.48% | 1.25% | 0.579% | -58.2% | 9.91% | 0.0597% | 3.12% | 15% | -5.6%
CCn1cnnc1C1CCN(C(=O)C(OC)c2ccccc2)CC1 (configuration not stated) | -2.02% | 18.2% | 6.32% | -9.96% | 5.58% | -1.05% | 17.9% | -11% | 8.57% | 18.8% | -17.7%
CC(C)CS(=O)(=O)CC(=O)N(C)Cc1ccc(OC(F)F)cc1 | -4.46% | 2.7% | 4.52% | -5.18% | -1.74% | 0.476% | 15.2% | 12.9% | -0.529% | 9.76% | -2.02%
Cc1ncc(CNC(=O)CCc2cccc(F)c2)c(C2CCCN2C)n1 (configuration not stated) | -7.92% | 9.46% | -0.703% | 1.74% | 0.988% | -3.94% | 5.15% | 2.42% | 2.15% | 9.09% | -19.1%
O=C(COc1ccccc1)N1CCC[C@]2(C[C@H](OCC3CC3)CO2)C1 | -0.456% | 7.79% | 0.996% | -3.06% | -3.45% | 14.8% | 22.1% | 3.98% | 8.47% | 16.7% | -7.91%
Cn1cc(-c2csc(CN3CCOCC3)n2)cn1 | 2.9% | 4.17% | -3.9% | 1.67% | 0.0972% | 8.39% | 1.58% | -3.07% | -1.05% | 2.56% | -1.39%
Cc1cccc(Nc2nccnc2C2CCCN2CC(=O)N(C)C)n1 (configuration not stated) | -5.74% | 8% | -0.423% | 3.06% | 5.32% | -3.5% | -3.08% | 1.25% | 4.25% | 6.41% | 3.88%
CC(C)[C@H](NC(=O)NC1CCS(=O)(=O)C1)C(=O)NCc1ccccc1Cl (some centres not stated) | -0.711% | -6.67% | 4.79% | 4.22% | -6.88% | -4.05% | 3.51% | -4.73% | -5.29% | -2.56% | 1.25%
CC(C)N(C)C(=O)C1=NOC2(CCN(C(=O)c3ccccn3)C2)C1 (configuration not stated) | 3.88% | 2.74% | -0.462% | 5.09% | -5.95% | -3.59% | 17.9% | 5.05% | 5.21% | 16.1% | 2.42%
Cc1cc(C(=O)NCCN2CCCC(C)C2)nn1C (configuration not stated) | -4.5% | 5.2% | -3.57% | -8.23% | -0.187% | 0% | 0.169% | 27.8% | 3.88% | 7.32% | -0.528%
